Data: PubChem BioAssay AID1159580 (chemical genetic matrix, 2015)
Several values for one entry are separate records, joined by “and”; a condition that tells them apart may be missing. Equal entries are not always repeated. The campaign covered roughly 5,500 compounds. About 2,000 (36%) were called active. Another 18% or so got no clear call; they are omitted. Cut-off read from the data, not from the text of the source: active = normalized growth mostly below about 0.91 (no sharp cut-off); inconclusive = no clear call, values can overlap the other calls; inactive = mostly above about 0.92. The list shows a part of the results.

Experiment: chemical genetic growth profiling, strain panel (AID 1159580);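 note: tested at 20 µM; growth read once vehicle control cultures reached saturation at 30 °C; 1 = growth at the plate median or of vehicle wells; lower values mean less growth of the strain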
Details: S. cerevisiae deletion strains, growth OD
[1] = locus YCL061C, strain MRC1, stronger effect = lower value
[2] = locus YDL101C, strain DUN1, stronger effect = lower value
[3] = locus YHR030C, strain SLT2, stronger effect = lower value

Measured: normalized growth

COC(=O)C1=COC(C)C2CN3CCC4(C(=O)Nc5ccccc54)C3CC12 (centres undefined)
inactive: locus YAL021C, strain ccr4, stronger effect = lower value 1.02 and 1.01 | locus YAL026C, strain drs2, stronger effect = lower value 1.02 | locus YAL030W, strain snc1, stronger effect = lower value 1.01 | locus YBL061C, strain skt5, stronger effect = lower value 1.04 and 1.02 and 1.03 | locus YBR009C, strain hhf1, stronger effect = lower value 1.04 and 1.01 and 1.02 | locus YBR023C, strain chs3, stronger effect = lower value 1.02 and 1.01 | locus YBR171W, strain sec66, stronger effect = lower value 1.03 and 1.02 | locus YBR231C, strain swc5, stronger effect = lower value 1.02 | locus YBR279W, strain paf1, stronger effect = lower value 1.02 and 1.01 | locus YCL011C, strain gbp2, stronger effect = lower value 1.02 and 1.01 | locus YCL016C, strain dcc1, stronger effect = lower value 1.01 | [1] 1.02 and 1.01 | locus YCL069W, strain vba3, stronger effect = lower value 1.02 and 1.01 | locus YCR088W, strain abp1, stronger effect = lower value 1.02 and 1.01 | locus YDL005C, strain med2, stronger effect = lower value 1.02 and 1.01 | locus YDL040C, strain nat1, stronger effect = lower value 1.02 | locus YDR001C, strain nth1, stronger effect = lower value 1.02 and 1.01 | locus YDR069C, strain doa4, stronger effect = lower value 1.02 and 1.04 | locus YDR137W, strain rgp1, stronger effect = lower value 0.988 and 0.962 and 0.914 | locus YDR159W, strain sac3, stronger effect = lower value 1.05 and 1.02 and 1.03 | locus YDR195W, strain ref2 0.992 and 0.996 and 1.01 | locus YDR297W, strain sur2, stronger effect = lower value 1.02 | locus YDR334W, strain swr1, stronger effect = lower value 1.02 and 1.01 | locus YDR335W, strain msn5, stronger effect = lower value 1.03 and 1.02 | locus YDR392W, strain spt3, stronger effect = lower value 1.04 and 1.02 | locus YEL003W, strain gim4, stronger effect = lower value 1.03 and 1.02 | locus YEL037C, strain rad23, stronger effect = lower value 1.01 and 1.02 | locus YEL061C, strain CIN8 (second series), stronger effect = lower value 1.02 and 1.01 | locus YER015W, strain faa2, stronger effect = lower value 1.02 | locus YER016W, strain bim1, stronger effect = lower value 1.01 and 1.02 | locus YER111C, strain swi4, stronger effect = lower value 1.03 and 1.02 and 1.04 | locus YER155C, strain BEM2 (second series), stronger effect = lower value 1.03 and 1.02 and 1.04 | locus YFR010W, strain ubp6, stronger effect = lower value 1.02 | locus YGL167C, strain pmr1, stronger effect = lower value 1.03 and 1.01 and 1.02 | locus YGL173C, strain kem1, stronger effect = lower value 1.04 and 1.02 and 1.03 | locus YGL227W, strain vid30, stronger effect = lower value 1.03 and 1.01 and 1.02 | locus YGL240W, strain doc1, stronger effect = lower value 1.02 | locus YGL253W, strain hxk2, stronger effect = lower value 1.02 and 1.01 | locus YHR013C, strain ard1, stronger effect = lower value 1.03 and 1.01 and 1.02 | locus YHR027C, strain rpn1, stronger effect = lower value 1.02 and 1.01 | locus YHR142W, strain chs7, stronger effect = lower value 1.02 and 1.01 | locus YJL092W, strain hpr5, stronger effect = lower value 1.03 and 1.01 and 1.02 | locus YJL095W, strain BCK1 (second series), stronger effect = lower value 1.01 and 1.02 | locus YJL115W, strain asf1, stronger effect = lower value 1.02 and 1.01 | locus YJL129C, strain trk1, stronger effect = lower value 1.03 and 1.02 | locus YJL154C, strain vps35, stronger effect = lower value 1.02 and 1.01 | locus YJL164C, strain tpk1, stronger effect = lower value 1.02 and 1.03 | locus YJL166W, strain qcr8, stronger effect = lower value 1.03 and 1.01 and 1.02 | locus YJL187C, strain SWE1, stronger effect = lower value 1.02 and 1.01 | locus YKL160W, strain elf1, stronger effect = lower value 1.02 | locus YKR026C, strain gcn3, stronger effect = lower value 1.02 and 1.03 | locus YKR091W, strain srl3, stronger effect = lower value 1.02 and 1.03 | locus YLL001W, strain dnm1, stronger effect = lower value 1.03 and 1.02 | locus YLL026W, stronger effect = lower value 1.01 and 1.02 | locus YLL041C, strain sdh2, stronger effect = lower value 1.02 and 1.01 | locus YLR027C, strain aat2, stronger effect = lower value 1.03 and 1.01 | locus YLR221C, strain rsa3, stronger effect = lower value 1.02 and 1.01 | locus YLR258W, strain gsy2, stronger effect = lower value 1.02 | locus YLR262C, strain YPT6 (second series), stronger effect = lower value 1.02 and 1.01 and 0.938 | locus YLR320W, strain mms22, stronger effect = lower value 1.04 and 1.03 | locus YLR342W, strain FKS1, stronger effect = lower value 1.02 | locus YLR357W, strain rsc2, stronger effect = lower value 1.02 and 0.996 and 1.03 | locus YLR370C, strain arc18, stronger effect = lower value 1.03 and 1 and 1.01 | locus YLR384C, strain iki3, stronger effect = lower value 1.02 and 1.01 | locus YML120C, strain ndi1, stronger effect = lower value 1.04 and 1.02 and 1.03 | locus YMR058W, strain fet3, stronger effect = lower value 1.02 | locus YMR125W, strain sto1, stronger effect = lower value 1.02 and 1.04 | locus YMR129W, stronger effect = lower value 1.02 and 1.01 | locus YMR205C, strain PFK2, stronger effect = lower value 1.03 and 1.02 | locus YMR231W, strain pep5, stronger effect = lower value 1 and 1.01 | locus YNL071W, strain lat1, stronger effect = lower value 1.02 and 1.01 | locus YNL209W, strain ssb2, stronger effect = lower value 1.02 and 1.01 | locus YNL248C, strain rpa49, stronger effect = lower value 1.02 and 1.01 | locus YNL322C, strain KRE1 (second series), stronger effect = lower value 1.01 and 1.02 | locus YNR049C, strain mso1, stronger effect = lower value 1.02 and 1.01 and 1.03 | locus YOR001W, strain rrp6, stronger effect = lower value 1.03 and 1.02 | locus YOR070C, strain gyp1, stronger effect = lower value 1.02 and 1.01 | locus YOR080W, strain dia2, stronger effect = lower value 1.03 and 1.02 | locus YOR083W, strain WHI5, stronger effect = lower value 1.02 and 1.01 | locus YOR106W, strain vam3, stronger effect = lower value 1.02 | locus YOR265W, strain rbl2, stronger effect = lower value 1.01 and 1.02 | locus YOR270C, strain vph1, stronger effect = lower value 1.02 and 1.04 and 1.03 | locus YOR290C, strain snf2, stronger effect = lower value 1.02 | locus YPL051W, strain arl3, stronger effect = lower value 1.01 | locus YPL078C, strain atp4, stronger effect = lower value 1.02 | locus YPL106C, strain sse1, stronger effect = lower value 0.998 and 1 and 1.02 | locus YPL240C, strain hsp82, stronger effect = lower value 1 and 1.02

Nc1ncnc(SCc2ccc(Cl)cc2)n1
inactive: locus YAL013W, strain DEP1, stronger effect = lower value 0.984 | locus YBR229C, strain ROT2, stronger effect = lower value 1.01 | [1] 1.02 | [2] 0.988 | locus YDR150W, strain NUM1, stronger effect = lower value 1.04 | locus YEL061C, strain CIN8, stronger effect = lower value 0.968 | locus YGR078C, strain PAC10, stronger effect = lower value 1 | [3] 1.08 | locus YHR087W, strain rtc3, stronger effect = lower value 1 | locus YJR043C, strain POL32, stronger effect = lower value 0.999 | locus YJR075W, strain HOC1, stronger effect = lower value 1.01 | locus YLR039C, strain RIC1, stronger effect = lower value 0.835 | locus YLR058C, strain SHM2 (second series), stronger effect = lower value 0.999 | locus YLR085C, strain ARP6, stronger effect = lower value 0.994 | locus YLR262C, strain YPT6, stronger effect = lower value 0.988 | locus YML094W, strain GIM5, stronger effect = lower value 0.992 | locus YMR219W, strain ESC1, stronger effect = lower value 0.996 | locus YMR263W, strain SAP30, stronger effect = lower value 0.989 | locus YMR307W, strain GAS1, stronger effect = lower value 0.995 | locus YNL153C, strain GIM3, stronger effect = lower value 1.01 | locus YNL298W, strain CLA4 (second series), stronger effect = lower value 0.98 | locus YNL322C, strain KRE1, stronger effect = lower value 0.987 | locus YNR030W, strain Alg12, stronger effect = lower value 1.02 | locus YPL055C, strain LGE1, stronger effect = lower value 1.01 | locus YPL241C, strain CIN2, stronger effect = lower value 0.993 | locus YPR135W, strain CTF4, stronger effect = lower value 1.14

Clc1ccc(CSc2nccn2-c2cc(Cl)ccc2Cl)cc1
inactive: locus YAR019C, strain CDC15, stronger effect = lower value 0.969 | locus YBL105C, strain PKC1, stronger effect = lower value 0.964 | locus YBR135W, strain CKS1, stronger effect = lower value 0.96 | locus YBR136W, strain MEC1, stronger effect = lower value 0.951 | locus YBR160W, strain CDC28, stronger effect = lower value 0.963 | locus YDL017W, strain CDC7, stronger effect = lower value 0.969 | locus YDL028C, strain MPS1, stronger effect = lower value 0.949 | [2] 0.97 | locus YDL108W, strain KIN28, stronger effect = lower value 0.937 | locus YDL132W, strain cdc53, stronger effect = lower value 0.978 | locus YDL214C, strain PRR2, stronger effect = lower value 0.888 | locus YDR052C, strain DBF4, stronger effect = lower value 0.962 | locus YDR054C, strain cdc34, stronger effect = lower value 0.946 | locus YDR226W, strain ADK1, stronger effect = lower value 0.954 | locus YDR477W, strain SNF1, stronger effect = lower value 0.888 | locus YER123W, strain YCK3, stronger effect = lower value 0.784 | locus YER133W, strain GLC7, stronger effect = lower value 0.884 | locus YFL009W, strain cdc4, stronger effect = lower value 0.951 | locus YFL029C, strain CAK1, stronger effect = lower value 0.965 | locus YFR003C, strain YPI1, stronger effect = lower value 0.958 | locus YFR019W, strain FAB1, stronger effect = lower value 0.909 | locus YFR028C, strain CDC14, stronger effect = lower value 0.961 | locus YGR040W, strain KSS1, stronger effect = lower value 0.872 | locus YGR052W, strain FMP48, stronger effect = lower value 0.946 | locus YGR092W, strain DBF2, stronger effect = lower value 0.801 | locus YHR079C, strain IRE1, stronger effect = lower value 0.88 | locus YHR082C, strain KSP1, stronger effect = lower value 0.951 | locus YHR205W, strain SCH9, stronger effect = lower value 0.893 | locus YIL147C, strain SLN1, stronger effect = lower value 0.953 | locus YJL095W, strain BCK1, stronger effect = lower value 0.886 | locus YJL128C, strain PBS2, stronger effect = lower value 0.987 | locus YJL157C, strain FAR1, stronger effect = lower value 0.867 | locus YJR016C, strain ILV3, stronger effect = lower value 0.963 | locus YJR066W, strain TOR1 (second series), stronger effect = lower value 0.829 | locus YJR066W, strain TOR1, stronger effect = lower value 0.948 | locus YKL048C, strain ELM1, stronger effect = lower value 0.927 | locus YKL067W, strain YNK1, stronger effect = lower value 0.894 | locus YKL101W, strain HSL1, stronger effect = lower value 0.887 | locus YKL193C, strain SDS22, stronger effect = lower value 0.961 | locus YKL203C, strain TOR2, stronger effect = lower value 0.915 | locus YLR113W, strain HOG1, stronger effect = lower value 0.884 | locus YLR133W, strain CKI1, stronger effect = lower value 0.886 | locus YLR403W, strain SFP1, stronger effect = lower value 0.832 | locus YML070W, strain DAK1, stronger effect = lower value 0.872 | locus YMR001C, strain CDC5, stronger effect = lower value 0.964 | locus YMR205C, strain PFK2 (second series), stronger effect = lower value 0.879 | locus YMR277W, strain FCP1, stronger effect = lower value 0.958 | locus YNL006W, strain LST8, stronger effect = lower value 0.961 | locus YNL020C, strain ARK1, stronger effect = lower value 0.859 | locus YNL161W, strain CBK1, stronger effect = lower value 0.964 | locus YNL183C, strain NPR1, stronger effect = lower value 0.909 | locus YNL207W, strain RIO2, stronger effect = lower value 0.965 | locus YNL222W, strain SSU72, stronger effect = lower value 0.961 | locus YNL307C, strain MCK1 (second series), stronger effect = lower value 0.879 | locus YOL078W, strain AVO1, stronger effect = lower value 0.962 | locus YOL136C, strain PFK27, stronger effect = lower value 0.872 | locus YOR061W, strain CKA2, stronger effect = lower value 0.817 | locus YOR119C, strain RIO1, stronger effect = lower value 0.856 | locus YOR231W, strain MKK1, stronger effect = lower value 0.868 | locus YOR329C, strain SCD5, stronger effect = lower value 0.967 | locus YPL031C, strain PHO85, stronger effect = lower value 0.866 | locus YPL153C, strain RAD53, stronger effect = lower value 0.847 | locus YPL204W, strain HRR25, stronger effect = lower value 0.86 | locus YPL209C, strain IPL1, stronger effect = lower value 0.96 | locus YPL256C, strain CLN2, stronger effect = lower value 0.977 | locus YPR025C, strain CCL1, stronger effect = lower value 0.964 | locus YPR106W, strain ISR1, stronger effect = lower value 0.978 | locus YPR111W, strain DBF20, stronger effect = lower value 0.976 | strain NNK1, stronger effect = lower value 0.974 | strain TSCII, stronger effect = lower value 0.962
active: [3] 0.69
